Sampled rows, rich in hits. Any-hit rate of the full collection: about 0.74%.
Glioma ERSR ind: ER stress response induction in glioma; U87-MG GRP78 promoter luciferase reporter, 16 h; Potency, µM, for inactives: at the highest dose activation, most hits filed as activators; actives 0.02% (n = 420,000); AID 602332; also: potency is read from the fitted curve at half-maximal effect; series mostly up to about 76 µM; % of control where 0% means no effect; nearly all actives have a fitted effect of over 35% in size
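Stably transfected U87-MG glioma cells carrying a GRP78-based luciferase sensor; 16 h compound incubation. Luminescence end-point read 10 min after Bright-Glo addition at room temperature.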
Akt phos inh: blocks phosphorylation of Akt; Neuro2A IGF-stimulated pAkt S473 HTRF, 20 min; active compounds read low; activity change, % for hits at 50 µM; actives 0.32% (n = 360,000); in the data active = activity change below about -80%; inconclusive = mostly about -51% to -80%; also: % is scaled to controls: 0 for no effect and ±100 for the full control effect
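Neuro2A cells in DMEM with 0.5% FBS, overnight at 37 deg C, given compound at single 50 µM final, then IGF (6 nM final) for 20 min at 37 deg C. Lysed; phospho-Akt Ser473 by HTRF after 24 h, 665/615 ratio.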
Vif-A3G inh: Vif-A3G binding inhibition; Potency, µM (series often up to 46.1 µM), inactives show at the top dose activity, negative = active, most hits filed as inhibitors; HeLa A3G-eYFP + Vif (tagged APOBEC3G with the HIV-1 protein that degrades it), YFP fluorescence, overnight; actives 0.076% (n = 410,000); Q9HC16; also: potency is read from the fitted curve at half-maximal effect; % is scaled to controls: 0 for no effect and ±100 for the full control effect; nearly all actives have a fitted effect of over 60% in size
Target sequence (Q9HC16 whole entry, looked up): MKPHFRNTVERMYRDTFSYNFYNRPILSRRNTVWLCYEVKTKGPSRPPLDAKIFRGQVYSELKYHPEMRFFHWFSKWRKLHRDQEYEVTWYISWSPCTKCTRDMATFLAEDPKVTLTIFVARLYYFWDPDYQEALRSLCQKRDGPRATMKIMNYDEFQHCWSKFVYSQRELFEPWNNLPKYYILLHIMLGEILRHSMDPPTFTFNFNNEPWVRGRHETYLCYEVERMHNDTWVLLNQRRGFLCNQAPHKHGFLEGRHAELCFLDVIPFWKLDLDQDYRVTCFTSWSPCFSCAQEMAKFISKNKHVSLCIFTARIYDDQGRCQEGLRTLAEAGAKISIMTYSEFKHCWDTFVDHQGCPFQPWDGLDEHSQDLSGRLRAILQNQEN
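Read-out is eYFP fluorescence (Ex 488/Em 500-530) from Vif-expressing HeLa A3G-eYFP cells; more signal means A3G escaped Vif-mediated degradation. Cells plated overnight, compound pinned in, incubated overnight at 37 deg C.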
LDHA block: blocks human lactate dehydrogenase A; purified LDHA, NADH/diaphorase-resazurin fluorescence; active compounds read low; activity change, % (values are at about 110 or 230 µM); actives 0.15% (n = 480,000); AID 1347041; in the data active = activity change below about -30%; inconclusive = mostly about -25% to -30%;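 also: plate controls were DMSO wells for no effect and wells without enzyme for full effect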
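Human LDH5 (2 nM) was incubated with 0.06 mM NADH and 0.2 mM pyruvate for 5 min at room temperature in Tris pH 7.4. Remaining NADH was coupled through diaphorase/resazurin, and resorufin fluorescence was read at 0 and 20 min.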
Vif-APOBEC3F blk: Vif-A3F binding inhibition | actives 0.2% (n = 390,000) | HeLa A3F-eYFP + Vif (tagged APOBEC3F with the HIV-1 protein that degrades it), YFP fluorescence increase | Potency, µM (highest dose often 46.1 µM), for inactives: at the highest dose activity, negative = active; also: potency is read from the fitted curve at half-maximal effect; % of control where 0% means no effect; nearly all actives have a fitted effect of over 65% in size
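Fluorescence increase (Ex 488/Em 500-530) after overnight compound treatment at 37 deg C flags inhibition of Vif-driven A3F-eYFP loss in stable HeLa A3F-eYFP/Vif cells seeded overnight beforehand.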
PINK1 modulator: changes PINK1 expression; PINK1 immunofluorescence, high-content cytometry, 24 h; Potency, µM (doses to about 76.6 µM), for the others: at the top dose activation (PINK1 increase), actives largely listed as activators; actives 0.2% (n = 410,000); AID 624263; active = well fitted activation curve with a large enough effect; inconclusive = small, poorly fitted or top-dose-only effect; cell line not stated here; also: potency is read from the fitted curve at half-maximal effect; % of control where 0% means no effect; nearly all actives have a fitted effect of over 65% in size
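Measures PINK1 amount and localization on or inside mitochondria by immunofluorescence. Stable cells get compounds at 5 concentrations for 24 hours before fixation and staining; CCCP controls included.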
* marks the source's active call; other numbers are inactive results; i = inactive; ? = inconclusive; . = no result given; ! = not confirmed by another sample; [ ] = remark or other dose. Unless noted, calls follow the shape of the dose curve; as a rule, active = well fitted curve in the direction sought with a large enough effect; inconclusive = small, poorly fitted or top-dose-only effect, or another doubt; inactive = no such curve, though single readings can be large; an effect the other way counts as inactive or inconclusive.

SMILES	Glioma ERSR ind	Akt phos inh	Vif-A3G inh	LDHA block	Vif-APOBEC3F blk	PINK1 modulator
CC(CCc1ccccc1)N1CCN(Cc2ccccc2)CC1 (stereo not drawn)	-2.6%	i	0.3%	-30.6*	1.0%	2.6%
CN1CCC(OC(=O)c2cc3cc(Cl)cc(Cl)c3oc2=O)CC1	-3.5%	i	11.2µM*	-1.2	4.2%	8.2%
O=C(NC(NNc1ccc([N+](=O)[O-])cc1)(C(F)(F)F)C(F)(F)F)c1ccc(F)cc1	-3.4%	i	-13.9%	-2.3	-1.5%	44.7µM*
CCOc1ccccc1Nc1sc(C(=O)c2ccccc2)c(N)c1C(=O)Nc1ccc(F)cc1	3.0%	.	-6.6%	-3.8	-1.0%	1.2%
CC(=O)C(Sc1ccc(C)cc1)(Sc1ccc(C)cc1)C(C)=O	.	.	.	-1.8	.	.
CCCn1c(N2CCN(CC(=O)NCc3cccs3)CC2)nc2ccccc21	-4.1%	-109.7%*	1.2%	-0.2	2.1%	0.5%
COc1ccc(C(=O)C(C)Oc2ccc(C)c(C)c2)cc1 (stereo not drawn)	.	.	.	3.4	.	.
N#Cc1c(N)n(CCNC(=O)c2ccc(Cl)cc2)c2nc3ccccc3nc12	-5.7%	i	-29.4%	9.8	-20.1%	11.3%
CCOc1ccc(NC(=O)C(C)O)c(N)c1 (stereo not drawn)	.	.	.	6.1	.	.
O=C(Nc1nccs1)c1cccc(N2C(=O)c3cccc4c([N+](=O)[O-])ccc(c34)C2=O)c1	1.4%	-109.1%*	?	-1.1	?	4.3%
Cc1c(C(=O)OC/C(O)=C(\C#N)c2nc3ccccc3[nH]2)oc2ccccc12	-2.1%	i	?	0.8	22.4µM*	1.9%
C=C(C)Cn1c(CCNC(=O)CCC)nc2ccccc21	-2.7%	-103.6%*	-2.4%	-1.3	-0.4%	-3.8%
COc1ccc(/C=C(/CC(=O)O)c2nc3ccccc3o2)cc1OC	.	.	.	13.8	.	.
CO/N=C/c1ccc(OCc2ccc(C(=O)OC)cc2)cc1	.	.	.	1.8	.	.
Cc1c(C(=O)Nc2nccs2)[nH]c2c1C(=O)CCC2	.	.	.	-17.2	.	.
O=C(CN1CCC(c2nc3ccccc3s2)CC1)C12CC3CC(CC(C3)C1)C2	.	.	.	1.2	.	.
CCCN1CCc2c(sc(NC(=O)c3ccc(S(=O)(=O)N(C)c4ccccc4)cc3)c2C(=O)NC)C1	-9.3%	i	22.4µM*	1.4	?	3.9%
COc1cccc(-c2nn(-c3ccccc3)cc2C(=O)O)c1	-2.3%	i	-3.3%	-5.9	2.9%	1.5%
CC(=O)c1ccc(C(=O)N(C)C(c2ccccc2)c2ccccc2)s1	.	.	.	14.3	.	.
O=C(CCc1ncc(-c2ccccc2)o1)Nc1ccccc1Cl	.	.	.	-0.3	.	.
COCC(=O)N1C[C@H]2CON(C)[C@H]2C[C@H]1c1cccc(-c2ccccc2OC)c1	-1.4%	i	-3.6%	-30.6*	-1.2%	2.2%
COC(=O)c1ccn(Cc2ccc(Cl)cc2Cl)n1	.	.	.	6.2	.	.
COC(=O)c1c(NC(=O)c2cccs2)sc2c1CCC(C)C2 (stereo not drawn)	2.2%	-101.4%*	-2.2%	-8.0	0.1%	1.0%
CCC1(C)Cc2c(sc3nnn(CC(=O)Nc4ccc(C)cc4)c(=O)c23)CO1 (stereo not drawn)	-2.5%	i	0.4%	-0.4	-6.6%	10µM*
CCN1CCN(c2nc(C)c3c(c2C#N)CCCC3)CC1	.	.	.	-2.0	.	.
SMILES	Glioma ERSR ind	Akt phos inh	Vif-A3G inh	LDHA block	Vif-APOBEC3F blk	PINK1 modulator
CNc1cc([N+](=O)[O-])ccc1N/C=C/C(=O)c1cccs1	3.4%	i	-9.4%	-0.8	-13.3%	8.0%
Cc1nc2ccccc2c(=O)n1NC(=O)Cc1ccc(Br)cc1	0.2%	-81.1%*	-2.8%	-4.0	-1.0%	2.1%[38.3 µM]
C=CCOC(=O)CCCC(=O)NC1CCCCC1	-2.5%	-127.7%*	-4.5%	-1.6	2.5%	-1.2%
COc1cc(/C=C(\C#N)C(=O)c2ccc(O)c(O)c2)cc(I)c1O	?	i	-12.4%	-44.5*	?	0.2%
CC(=O)Oc1cc2c(C(C)=O)coc2c2ccccc12	4.8%	-144.4%*	-2.2%	-4.0	3.0%	-1.1%
Cc1cc(N/N=C/c2ccc([N+](=O)[O-])o2)nc2ccccc12	3.1%	i	11.2µM*	-8.1	?	?
Cc1ccc(C)c(NC(=O)Cn2c(-c3nonc3N)nc3ccccc32)c1	1.5%	.	-3.3%	-32.5*!	-8.8%	3.6%
Cc1cccc(NC(=O)C2CCCN(C(=O)Nc3ccccc3)C2)c1C (stereo not drawn)	-5.0%	-110.2%*	-0.1%	-5.1	-6.8%	-2.5%
Cc1cc(C)n2cc(CSc3ncccc3C(=O)O)nc2n1	-4.6%	-111.4%*	0.0%	3.2	-6.8%	1.6%
CCC(C)C(=O)Nc1c2c(nc3c1CCC3)CCCC2 (stereo not drawn)	-3.0%	-101.0%*	-0.3%	-6.5	0.8%	4.2%
CCNC(=O)NC(=O)C(C)Sc1nc2cc(C(=O)OC)ccc2c(=O)n1-c1ccccc1 (stereo not drawn)	-4.4%	-121.8%*	-6.8%	-5.6	-6.6%	4.6%
Cc1cc(C)n(S(=O)(=O)c2ccc(Cl)cc2)n1	-4.5%	i	-0.4%	-0.6	-0.2%	0.1%
Cc1ccccc1NC(=O)CSc1nnc(-c2ccccc2)n1-c1ccccc1	-5.8%	-98.1%*	-4.1%	-2.4	-3.1%	2.7%
Cc1ccc(NC(=S)NC(NC(=O)c2ccccc2)C(Cl)(Cl)Cl)c(C)c1 (stereo not drawn)	-4.3%	i	-3.9%	-3.2	12.0%	39.8µM*
O=C1OC(c2ccc(Br)o2)=N/C1=C/c1cc(Br)cs1	.	.	.	2.3	.	.
CCOC(=O)C1=C(C)NC(=O)CC1C(=O)Nc1cc(Cl)cc(Cl)c1 (stereo not drawn)	.	.	.	-60.9*	.	.
CCCCNc1oc(-c2ccc(S(=O)(=O)N3CCOCC3)cc2)nc1C#N	.	.	.	8.2	.	.
Cc1cc(/C=C2\SC(=S)N(C)C2=O)c(C)n1-c1ccccc1O	1.0%	i	?	-3.3	11.2µM*	?
Cc1nn(-c2ccccc2)c(N2CCCC2)c1/C=N/NC(=O)c1cc2ccccc2cc1O	-6.4%	i	2.8%	-4.8	1.0%	15.8µM*
OC1CCCN(Cc2nnc(-c3ccccc3Cl)o2)C1 (stereo not drawn)	.	.	.	1.1	.	.

Screens as filed in PubChem BioAssay.
